Test [1] in a line: Nuclear factor erythroid 2-related factor 2/antioxidant responsive element (Nrf2/ARE) small molecule agonists: qHTS cell viability counter screen in human keratinocytes (AID 1919968; active = well fitted curve in the direction sought with a large enough effect in the repeat runs; an effect the other way counts as inactive or inconclusive; note: nearly all actives have a fitted effect of over 55% in size; note: potency is the fitted concentration of half-maximal effect). Put shortly:
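KeratinoSens HaCaT cells, 1,500/well, preincubated 5 h, then exposed to compounds in DMSO for 23 h at 37 C/5% CO2. Viability read as CellTiter-Fluor fluorescence after 1 h, in the same wells as the ARE-luciferase read.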

A short description of test [2]: Nuclear factor erythroid 2-related factor 2/antioxidant responsive element (Nrf2/ARE) small molecule agonists: luciferase reporter gene qHTS assay in human keratinocytes (AID 1919969). Note: nearly all actives have a fitted effect of over 35% in size. Note: potency is the fitted concentration of half-maximal effect. Background: In a reporter assay the amount or activity of a reporter protein is the signal.
Test [3] addresses Gonadotropin-releasing hormone receptor (Homo sapiens) (UniProt P30968). The test can be described thus: Human gonadotropin-releasing hormone receptor (GnRHR) small molecule agonists, calcium flux assay in GnRHR-HEK293 cells (AID 1920063). Note: nearly all actives have a fitted effect of over 35% in size. The method in brief: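 HEK293 cells stably expressing human GnRHR were dye-loaded for 1 h at 37 C. Compound was added in agonist mode and fluorescence (Ex/Em 480/540) recorded kinetically for 3 min. Fifteen concentrations, triplicates.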

Test [4] has as its target KiSS-1 receptor (Homo sapiens) (UniProt Q969F8). In words: Human kisspeptin (KISS1R) small molecule agonists, calcium flux assay in KISS1R-HEK293 cells (AID 1920064; active = well fitted curve in the direction sought with a large enough effect in the repeat runs; an effect the other way counts as inactive or inconclusive). Put shortly: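 HEK293 cells stably expressing human KISS1R were loaded with calcium dye for 1 h at 37 C, then given compound; fluorescence (Ex/Em 480/540) was read kinetically for 3 min. Fifteen concentrations, triplicate.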
A general note: A change in cytosolic calcium serves as a functional read-out for many receptors and channels.

Test [5] in a line: G protein-coupled receptor (GPCR) small molecule agonists, calcium flux assay: HEK293 wild type cell line counter screen (AID 1920065). The method in brief: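 Wild-type HEK293 cells plated 18 h, loaded with calcium dye 1 h at 37 C, then compounds added in agonist mode (ATP as positive control). Kinetic fluorescence Ex/Em 480/540 recorded 3 min at 1 sec intervals; 15 concentrations, triplicate.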

A short description of test [6]: p53 small molecule agonists, cell-based qHTS assay with human liver microsomes (AID 1963577). Put shortly: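 Cells carrying a p53-responsive bla reporter were rested 5 h (37 C, 5% CO2) before compound transfer. Human liver microsomes plus NADPH, 0.5 mg/mL final apiece, supplied metabolism during the 16 h 37 C exposure.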
(Quantitative high-throughput screening tests each substance at several concentrations.)

Test [7] is described as follows: p53 small molecule agonists, cell-based qHTS assay with rat liver microsomes (AID 1963578). Put shortly: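 Fluorescence from a beta-lactamase reporter under a p53 response element was measured after cells had been incubated 16 h at 37 C with test compound and rat liver microsomes plus NADPH (0.5 mg/mL final each).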
Test [8] in a line: p53 small molecule agonists, cell-based qHTS assay with human liver microsomes: qHTS cell viability counter screen (AID 1963579). Note: nearly all actives have a fitted effect of over 45% in size. Put shortly:
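Seed p53RE-bla cells at 4,000 per well; incubate 5 h at 37 C; add compound, human liver microsomes and NADPH; incubate 16 h at 37 C; add CellTiter-Glo; after 30 min at room temperature, read luminescence.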

Test [9] can be described thus: p53 small molecule agonists, cell-based qHTS assay with rat liver microsomes: qHTS cell viability counter screen (AID 1963580). Note: nearly all actives have a fitted effect of over 45% in size. Put shortly: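 p53RE-bla HCT-116 cells were exposed 16 h at 37 C to compounds with rat liver microsomes (0.5 mg/mL) and NADPH (0.5 mg/mL). Viability was measured in the same wells as ATP content by CellTiter-Glo luminescence.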
The nature of test [10]: p53 small molecule agonists, cell-based qHTS assay: qHTS cell viability counter screen (AID 1963581). Note: nearly all actives have a fitted effect of over 45% in size. Put shortly: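 p53RE-bla HCT-116 cells, compounds added 5 h after plating and incubated 16 h at 37 C. Cytotoxicity measured in the same wells as intracellular ATP by CellTiter-Glo luminescence after 30 min at room temperature.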
For test [11], the target named is 5-hydroxytryptamine receptor 2A (Homo sapiens) (UniProt P28223). The test can be described thus: 5-hydroxytryptamine receptor 2A (HTR2A) small molecule antagonists, cell-based qHTS assay (AID 1963586). Note: nearly all actives have a fitted effect of over 45% in size. Put shortly:
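Antagonist-mode intracellular calcium assay: DOI (4 nM) added after 5 min compound pre-incubation at room temperature to dye-loaded HTR2A-CHO cells. Fluorescence followed for 3 min, sampled every second.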

For test [12] the target is unchanged. In words: 5-hydroxytryptamine receptor 2A (HTR2A) small molecule agonists, cell-based qHTS assay (AID 1963587). Note: nearly all actives have a fitted effect of over 30% in size. Put shortly:
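CHO cells stably expressing human HTR2A, plated 18 h, loaded with calcium dye 1 h at 37 C. Agonist mode: compounds added and intracellular calcium fluorescence recorded kinetically for 2 min at 1 sec intervals.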

Test [13] deals with Muscarinic acetylcholine receptor M1 (Homo sapiens) (UniProt P11229). In words: Cholinergic receptor muscarinic 1 (CHRM1) small molecule antagonists, cell-based qHTS assay (AID 1963588). Note: nearly all actives have a fitted effect of over 40% in size. Put shortly: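 CHRM1-CHO calcium-flux assay, antagonist mode. Cells were seeded 18 h, dye-loaded 1 h at 37 C and given compound for 5 min at RT, then acetylcholine was added at 50nM. FDSS fluorescence was read 3 min; 15 concentrations, three runs.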

For test [14] the target is unchanged. The test can be described thus: Cholinergic receptor muscarinic 1 (CHRM1) small molecule agonists, cell-based qHTS assay (AID 1963589). Note: nearly all actives have a fitted effect of over 35% in size. Put shortly: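 CHO cells stably expressing human CHRM1 were loaded with calcium dye for 1 h at 37 C, then compound was added in agonist mode. Intracellular calcium fluorescence was followed kinetically at 1 s intervals. Fifteen concentrations were tested in three independent runs.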

Test [15] has as its target Beta-2 adrenergic receptor (Homo sapiens) (UniProt P07550). In words: Adrenergic beta2 receptor (ADRB2) small molecule antagonists, cell-based qHTS assay (AID 1963592). Note: series mostly up to about 92 µM; nearly all actives have a fitted effect of over 50% in size. Put shortly: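 Cells (CHO, stable ADRB2 overexpression) incubated 18-20hr at 37C; compounds added from DMSO; agonist mix (1nM isoproterenol, 100uM IBMX, 25uM Ro-20-1724) added; 0.5hr RT; d2-cAMP and anti-cAMP-cryptate added; 1hr RT; 665/615 nm read.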

For test [16], the target named is D(2) dopamine receptor (Homo sapiens) (UniProt P14416). In words: Dopamine D2 receptor (DRD2) small molecule agonists, cell-based qHTS assay (AID 1963594). Note: nearly all actives have a fitted effect of over 35% in size. Put shortly:
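HEK293 cells stably expressing human DRD2, pre-treated with PDE inhibitor Ro20-1724 (0.1 mM final) and compound 10 min at room temperature, then stimulated with NKH477 (200nM […]) for 30 min. cAMP read by HTRF (665/620 nm).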

For test [17] the target is unchanged. The test can be described thus: Dopamine D2 receptor (DRD2) small molecule antagonists, cell-based qHTS assay (AID 1963595; active = well fitted inhibition curve with a large enough effect in the signal ratio in the repeat runs, with a control signal flat; the % refers to the signal ratio). The method in brief:
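In this cell-based antagonist screen, compounds act for 10 min at room temperature before a 30 min challenge with 12 nM quinpirole and 200 nM NKH477. cAMP is quantified by HTRF competition in DRD2-HEK293 cells containing 0.1 mM Ro20-1724.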

Test [18] in a line: cAMP Responsive Elements (CRE) small molecule antagonists, cell-based qHTS assay (AID 1963591; active = well fitted inhibition curve with a large enough effect in the signal ratio in the repeat runs, not every such curve was filed as active; the % refers to the signal ratio). The method in brief: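 CRE-bla HEK293T cells plated 18 h, then given compound plus NKH477 at 0.25 uM final for 3 h at 37C. Beta-lactamase reporter read with LiveBLAzer B/G FRET substrate after 2 h at room temperature.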
The target in test [19] is Beta-2 adrenergic receptor (Homo sapiens) (UniProt P07550). In words: Adrenergic beta2 receptor (ADRB2) small molecule agonists, cell-based qHTS assay (AID 1963593).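 Note: CHO cells stably overexpressing human ADRB2.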 The method in brief: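 CHO cells stably over-expressing ADRB2 were plated overnight at 37C, then dosed with compounds plus a stimulation mix containing 100uM IBMX and 25uM Ro-20-1724 for 0.5hr at room temperature. cAMP was measured by HTRF competition, 1hr.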

Test [20] is described as follows: cAMP Responsive Elements (CRE) small molecule agonists, cell-based qHTS assay (AID 1963590). The method in brief:
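CRE-bla HEK 293T cells, 2,000/well in DMEM with 10% dialyzed FBS and 25 mM HEPES, pre-incubated 18 h at 37 C, then exposed to compound 3 h at 37 C. Beta-lactamase reporter read with LiveBLAzer B/G FRET substrate after 2 h at room temperature.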

The structures appear in SMILES notation. Records with an inconclusive call do not appear. Calls of active or inactive are those of the source. Unless noted, calls come from the whole dose curve.

Sequence of D(2) dopamine receptor (Homo sapiens) (P14416 whole entry, looked up): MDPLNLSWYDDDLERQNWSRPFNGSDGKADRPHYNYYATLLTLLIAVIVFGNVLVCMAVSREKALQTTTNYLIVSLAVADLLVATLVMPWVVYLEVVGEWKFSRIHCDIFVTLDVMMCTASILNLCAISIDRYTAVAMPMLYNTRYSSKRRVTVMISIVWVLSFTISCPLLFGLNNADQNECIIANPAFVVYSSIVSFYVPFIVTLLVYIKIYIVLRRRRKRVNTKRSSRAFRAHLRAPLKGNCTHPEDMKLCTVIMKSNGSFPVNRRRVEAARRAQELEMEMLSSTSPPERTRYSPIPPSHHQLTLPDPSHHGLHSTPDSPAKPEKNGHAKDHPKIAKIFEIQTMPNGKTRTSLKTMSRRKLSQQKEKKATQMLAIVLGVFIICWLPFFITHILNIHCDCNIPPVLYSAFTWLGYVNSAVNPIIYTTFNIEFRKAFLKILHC
Sequence of KiSS-1 receptor (Homo sapiens) (Q969F8 whole entry, looked up): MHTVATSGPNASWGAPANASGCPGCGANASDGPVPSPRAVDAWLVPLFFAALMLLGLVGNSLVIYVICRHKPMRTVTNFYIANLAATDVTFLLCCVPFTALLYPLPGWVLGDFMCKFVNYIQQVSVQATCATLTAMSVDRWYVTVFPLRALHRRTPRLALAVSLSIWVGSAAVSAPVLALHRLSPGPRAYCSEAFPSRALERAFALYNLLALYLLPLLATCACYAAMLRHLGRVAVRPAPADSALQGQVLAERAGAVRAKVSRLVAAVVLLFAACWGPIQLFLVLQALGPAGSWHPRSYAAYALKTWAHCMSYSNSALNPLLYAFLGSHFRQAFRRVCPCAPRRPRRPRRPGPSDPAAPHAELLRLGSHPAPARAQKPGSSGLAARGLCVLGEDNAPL
Sequence of Gonadotropin-releasing hormone receptor (Homo sapiens) (P30968 whole entry, looked up): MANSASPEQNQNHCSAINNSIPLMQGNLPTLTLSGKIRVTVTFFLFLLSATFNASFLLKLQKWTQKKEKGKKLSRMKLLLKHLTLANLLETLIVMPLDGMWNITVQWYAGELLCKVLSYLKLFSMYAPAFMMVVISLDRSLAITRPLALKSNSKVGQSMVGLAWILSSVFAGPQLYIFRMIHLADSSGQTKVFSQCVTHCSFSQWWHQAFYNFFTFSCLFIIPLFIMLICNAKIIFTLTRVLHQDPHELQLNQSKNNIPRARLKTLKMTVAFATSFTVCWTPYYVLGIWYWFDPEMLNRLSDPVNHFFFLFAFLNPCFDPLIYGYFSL
Sequence of 5-hydroxytryptamine receptor 2A (Homo sapiens) (P28223 whole entry, looked up): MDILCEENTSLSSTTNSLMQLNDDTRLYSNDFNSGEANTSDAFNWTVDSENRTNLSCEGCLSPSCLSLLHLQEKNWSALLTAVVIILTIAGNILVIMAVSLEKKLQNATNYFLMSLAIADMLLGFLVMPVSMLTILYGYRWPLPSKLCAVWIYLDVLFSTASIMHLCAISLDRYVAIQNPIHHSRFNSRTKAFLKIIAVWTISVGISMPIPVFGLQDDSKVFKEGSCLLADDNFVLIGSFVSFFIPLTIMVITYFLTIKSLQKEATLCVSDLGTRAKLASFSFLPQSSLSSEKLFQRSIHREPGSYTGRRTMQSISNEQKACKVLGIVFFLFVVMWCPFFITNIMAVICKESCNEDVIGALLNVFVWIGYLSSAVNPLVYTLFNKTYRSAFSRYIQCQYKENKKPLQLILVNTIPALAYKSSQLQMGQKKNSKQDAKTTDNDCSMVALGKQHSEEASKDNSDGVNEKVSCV
Sequence of Beta-2 adrenergic receptor (Homo sapiens) (P07550 whole entry, looked up): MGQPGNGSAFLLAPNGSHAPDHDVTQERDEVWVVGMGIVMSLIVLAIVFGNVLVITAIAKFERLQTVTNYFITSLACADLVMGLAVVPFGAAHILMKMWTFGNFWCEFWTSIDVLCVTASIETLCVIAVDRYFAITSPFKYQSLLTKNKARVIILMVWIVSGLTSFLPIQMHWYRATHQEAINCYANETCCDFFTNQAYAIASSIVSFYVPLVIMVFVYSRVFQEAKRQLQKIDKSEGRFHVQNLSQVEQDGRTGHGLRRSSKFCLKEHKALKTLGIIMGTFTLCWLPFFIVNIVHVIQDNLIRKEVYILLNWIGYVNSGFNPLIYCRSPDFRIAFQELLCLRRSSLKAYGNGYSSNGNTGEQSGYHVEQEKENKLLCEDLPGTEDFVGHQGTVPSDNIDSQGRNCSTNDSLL
Sequence of Muscarinic acetylcholine receptor M1 (Homo sapiens) (P11229 whole entry, looked up): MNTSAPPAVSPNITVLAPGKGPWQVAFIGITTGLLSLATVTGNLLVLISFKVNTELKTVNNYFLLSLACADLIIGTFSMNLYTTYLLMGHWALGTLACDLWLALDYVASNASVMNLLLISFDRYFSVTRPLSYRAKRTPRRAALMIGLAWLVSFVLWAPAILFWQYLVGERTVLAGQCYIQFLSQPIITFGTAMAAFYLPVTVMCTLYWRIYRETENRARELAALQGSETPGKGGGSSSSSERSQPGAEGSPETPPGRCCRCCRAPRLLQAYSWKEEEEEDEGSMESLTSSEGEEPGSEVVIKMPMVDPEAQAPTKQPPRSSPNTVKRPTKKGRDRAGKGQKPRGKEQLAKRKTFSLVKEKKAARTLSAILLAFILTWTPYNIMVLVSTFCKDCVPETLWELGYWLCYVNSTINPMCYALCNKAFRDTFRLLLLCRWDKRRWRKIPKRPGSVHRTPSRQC

Turning to `CC(C)=CCC/C(C)=C/C=N/O`, the Potency entry in test [1], in [2], in [3], in test [6], in test [7] and in test [8] was “inactive” throughout. Also, the Potency result in test [9], in [10], in [11], in [12], in test [13] and in test [14] was “inactive” in each case. The Potency result in test [15], in test [16] and in test [17] was “inactive” each time. Besides, the result in [4] and in test [5] was inactive.
With `CC1=C(C)C(=O)C(CCCCC#CCCCC#CCO)=C(C)C1=O`, the Potency entry in [1], in test [3], in [6], in [7], in test [8] and in [9] was “inactive” throughout. Moreover, the Potency entry in test [10], in test [11], in test [12], in test [13], in test [14] and in [18] was “inactive” throughout. Moreover, the Potency entry in test [16] and in test [17] was “inactive” throughout. Further, the Potency in test [2] was 29.8 µM (active). The outcome in test [4] and in [5] was inactive.
In the case of `CC(C)c1ccc2oc3nc(N)c(C(=O)O)cc3c(=O)c2c1`, the Potency result in test [1], in test [3], in test [6], in test [7], in test [8] and in [9] was “inactive” throughout. The Potency result in test [10], in [11], in test [12], in test [13], in test [14] and in test [15] was “inactive” each time. Moreover, the Potency entry in test [19], in test [16] and in test [17] was “inactive” in each case. In test [2], the Potency was 0.944 µM (active). Also, the outcome in test [4] and in test [5] was inactive.
As for `C/C(=C\C(C)CC(C)CC(C)C)C1CC(=O)OC1=O` (stereo not drawn), the Potency result in [1], in [2], in [3], in test [6], in test [7] and in test [8] was “inactive” in each case. Further, the Potency entry in test [9], in test [10], in test [11], in [12], in test [14] and in test [20] was “inactive” throughout. Further, in [16], the Potency result was “inactive”. For the same compound, the result in test [4] and in test [5] was inactive.
For the compound `NNc1nc(-c2ccc([N+](=O)[O-])cc2)cs1`, the Potency in test [1] and in test [2] was 30.6 µM (active) in each case. For the same compound, the Potency result in test [3], in test [6], in test [7], in [8], in [9] and in test [10] was “inactive” each time. The Potency result in test [11], in test [12], in test [13], in test [14], in test [19] and in test [17] was “inactive” in each case. The outcome in [4] and in [5] was inactive.
Take `O=C(C1CCCCC1)N1CC(=O)N2CCCc3ccccc3C2C1` (stereo not drawn): the Potency entry in test [1], in test [2], in test [3], in test [6], in test [7] and in test [8] was “inactive” each time. Also, the Potency result in [9], in test [10], in [11], in [12], in [13] and in test [15] was “inactive” throughout. Moreover, the Potency entry in [16] was “inactive”. In addition, the outcome in test [4] and in test [5] was inactive.
